Test results reported in the supplement of paper PMC10849652.
About 7,900 targets were measured; listed, in parts, are those with a hit and a random draw of the rest. About 0.6% of all pairs of compound and target were hits. Unmarked numbers belong to inactive results.

Tests used:
Experiment in all cases: log2 fold change, soluble protein after heating vs DMSO (PISA); higher = thermal stabilisation; K562 cells, 10 uM, 30 min; active = over 0.2 and 3.5 SD of the protein, either way, in both replicates (recomputed)
[1] = compound: CC1=C(C=C(C=C1)NC(=O)C2=CC(=CC=C2)N(C)C)NC(=O)C3=CC=C(C=C3)O
In short: (§1)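 K562 cells at 2×10^6 cells/mL were exposed to 10 μM compound for 30 min, then aliquots were heated for 3 min across 48°C-58°C, pooled, and extracted in PBS containing 0.5% NP-40 at 4°C. The supernatant after 21,000xg for 90 min was taken as soluble protein and measured by TMTpro 16plex LC-MS/MS with channel sums equalised. Thermal stability is reported relative to control samples, with values from duplicates. Fold changes are given on a log2 scale.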

[2] = compound: CC1=CC=C(C=C1)SC2=C3C=C(SC3=CN=C2)C(=O)N
In short: as §1

[3] = compound: CC1=NC(=CC=C1)C2=C(N=C(N2)C(C)(C)C)C3=CC4=NC=CN=C4C=C3
In short: as §1

[4] = compound: CCCCN(Cc1ccc(C(=O)NO)cc1)C(=O)Nc1ccccc1 [Nexturastat A]
In short: as §1

[5] = compound: CCCS(=O)(=O)Nc1ccc(F)c(C(=O)c2c[nH]c3ncc(-c4ccc(Cl)cc4)cc23)c1F [vemurafenib]
In short: as §1

[6] = compound: CCCS(=O)(=O)Nc1ccc(F)c(C(=O)c2c[nH]c3ncc(Cl)cc23)c1F
In short: as §1

[7] = compound: CCCc1cc(C)[nH]c(=O)c1CNC(=O)c1cc(-c2ccnc(N3CCN(C)CC3)c2)cc2c1cnn2C(C)C
In short: as §1

[8] = compound: CCN(CCCOc1ccc2c(Nc3cc(CC(=O)Nc4cccc(F)c4)[nH]n3)ncnc2c1)CCOP(=O)(O)O [barasertib]
In short: as §1

[9] = compound: CC[C@@H]1C(=O)N(C)c2cnc(Nc3ccc(C(=O)NC4CCN(C)CC4)cc3OC)nc2N1C1CCCC1
In short: as §1

[10] = compound: CC[C@@H]1C(=O)N(C)c2cnc(Nc3ccc(C(=O)N[C@H]4CC[C@H](N5CCN(CC6CC6)CC5)CC4)cc3OC)nc2N1C(C)C [volasertib]
In short: as §1

[11] = compound: CC[C@H](C)N1C=C(C2=C(C=C(C=C21)C3=CN=C(C=C3)N4CCNCC4)C(=O)NCC5=C(C=C(NC5=O)C)C)C
In short: as §1

[12] = compound: CC[C@H](C)[C@@H](C(=O)N[C@@H]([C@@H](C)O)C(=O)N[C@@H](CC(C)C)C(=O)[C@]1(CO1)C)NC(=O)[C@H]([C@@H](C)CC)N(C)C(=O)C [epoxomicin]
In short: as §1

[13] = compound: CN(C)CC(=O)Nc1ccc2[nH]c(=O)c3ccccc3c2c1
In short: as §1

[14] = compound: CN(CCOC1=CC=C(C=C1)C[C@H]2C(=O)NC(=O)S2)C3=CC=CC=N3 (racemic) [rosiglitazone]
In short: as §1

[15] = compound: CN1C2=C(C3=C1C(=O)N(N=C3)CC4=CC(=CC=C4)N)SC(=C2)S(=O)C
In short: as §1

[16] = compound: CC1=C(C=C(C=C1)NC(=O)C2=CC(=CC=C2)C(C)(C)C#N)NC3=CC4=C(C=C3)N=CN(C4=O)C
In short: as §1

[17] = compound: CCN(CC)Cc1ccc2cc(COC(=O)Nc3ccc(C(=O)NO)cc3)ccc2c1 [givinostat]
In short: as §1

[18] = compound: CCn1c(C(=O)N(C2CC2)C2CC2)cc2c3c(ncn3C)c(Nc3cc(C)n(C)n3)nc21
In short: as §1

[19] = compound: CCn1cc(-c2ccnc3[nH]c(-c4cccc(CN(C)C)c4)cc23)c(-c2ccc(NC(=O)N(C)C)cc2)n1
In short: as §1

[20] = compound: CN1CCC(CNc2ccc3ncc(-c4cccc(OC(F)(F)F)c4)n3n2)CC1
In short: as §1

Sequence of UniProt O60749 (O60749 whole entry, looked up): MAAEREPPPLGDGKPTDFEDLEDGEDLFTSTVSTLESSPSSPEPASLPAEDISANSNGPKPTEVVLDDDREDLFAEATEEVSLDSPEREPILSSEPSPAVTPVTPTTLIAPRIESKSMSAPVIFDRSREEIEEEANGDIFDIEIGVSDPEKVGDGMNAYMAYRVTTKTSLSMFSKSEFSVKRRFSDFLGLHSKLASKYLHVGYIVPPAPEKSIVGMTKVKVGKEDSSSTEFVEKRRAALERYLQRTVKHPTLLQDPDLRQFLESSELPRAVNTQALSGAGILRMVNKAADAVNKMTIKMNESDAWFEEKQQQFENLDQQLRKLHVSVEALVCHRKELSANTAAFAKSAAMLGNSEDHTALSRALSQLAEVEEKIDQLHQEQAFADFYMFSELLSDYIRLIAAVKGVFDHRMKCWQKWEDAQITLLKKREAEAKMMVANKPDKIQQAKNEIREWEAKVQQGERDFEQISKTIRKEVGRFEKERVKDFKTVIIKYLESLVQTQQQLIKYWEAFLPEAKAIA
Sequence of UniProt Q9NRH2 (Q9NRH2 whole entry, looked up): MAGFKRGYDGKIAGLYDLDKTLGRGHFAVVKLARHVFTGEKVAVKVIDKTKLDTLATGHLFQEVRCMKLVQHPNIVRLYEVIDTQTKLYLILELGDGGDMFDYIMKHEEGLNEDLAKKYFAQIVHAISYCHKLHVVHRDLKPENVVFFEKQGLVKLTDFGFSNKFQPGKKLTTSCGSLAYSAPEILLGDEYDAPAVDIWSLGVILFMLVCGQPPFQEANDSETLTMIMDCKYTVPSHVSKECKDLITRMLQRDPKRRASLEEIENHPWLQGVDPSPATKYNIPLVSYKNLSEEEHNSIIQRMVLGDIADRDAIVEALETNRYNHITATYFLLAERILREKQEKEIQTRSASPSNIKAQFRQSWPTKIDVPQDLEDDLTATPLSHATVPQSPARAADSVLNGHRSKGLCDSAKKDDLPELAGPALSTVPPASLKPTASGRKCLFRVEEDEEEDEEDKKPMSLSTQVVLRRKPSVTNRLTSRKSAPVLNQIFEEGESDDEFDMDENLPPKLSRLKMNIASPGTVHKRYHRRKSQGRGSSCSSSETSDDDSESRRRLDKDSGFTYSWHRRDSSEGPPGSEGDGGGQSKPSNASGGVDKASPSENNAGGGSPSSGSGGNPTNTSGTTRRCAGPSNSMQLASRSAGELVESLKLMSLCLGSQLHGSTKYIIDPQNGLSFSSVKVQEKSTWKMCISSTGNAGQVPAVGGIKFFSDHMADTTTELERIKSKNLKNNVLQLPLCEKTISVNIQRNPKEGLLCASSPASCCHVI
Sequence of UniProt Q9H5L6 (Q9H5L6 whole entry, looked up): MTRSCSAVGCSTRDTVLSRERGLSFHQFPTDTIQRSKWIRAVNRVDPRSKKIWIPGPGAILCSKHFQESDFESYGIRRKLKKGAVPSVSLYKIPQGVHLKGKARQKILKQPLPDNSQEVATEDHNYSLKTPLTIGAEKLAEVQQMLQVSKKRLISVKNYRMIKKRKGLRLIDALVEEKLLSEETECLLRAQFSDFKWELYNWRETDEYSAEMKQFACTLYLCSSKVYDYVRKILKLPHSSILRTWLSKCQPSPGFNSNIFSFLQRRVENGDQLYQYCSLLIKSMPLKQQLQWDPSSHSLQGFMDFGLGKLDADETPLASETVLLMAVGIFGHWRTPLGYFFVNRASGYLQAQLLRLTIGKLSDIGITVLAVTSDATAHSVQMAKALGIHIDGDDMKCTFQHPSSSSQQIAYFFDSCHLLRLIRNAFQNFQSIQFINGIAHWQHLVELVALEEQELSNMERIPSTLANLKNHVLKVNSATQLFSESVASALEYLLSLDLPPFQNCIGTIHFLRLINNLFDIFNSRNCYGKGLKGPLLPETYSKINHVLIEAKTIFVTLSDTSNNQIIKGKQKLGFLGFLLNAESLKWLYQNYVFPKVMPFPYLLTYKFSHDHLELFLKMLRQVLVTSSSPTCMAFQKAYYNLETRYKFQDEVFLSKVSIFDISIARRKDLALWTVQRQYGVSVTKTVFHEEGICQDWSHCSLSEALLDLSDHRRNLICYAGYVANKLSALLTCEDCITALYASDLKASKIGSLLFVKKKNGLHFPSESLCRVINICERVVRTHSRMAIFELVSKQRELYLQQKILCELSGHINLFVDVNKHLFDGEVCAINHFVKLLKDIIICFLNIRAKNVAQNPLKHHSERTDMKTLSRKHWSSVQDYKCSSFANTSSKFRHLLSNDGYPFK
Sequence of UniProt Q9UL54 (Q9UL54 whole entry, looked up): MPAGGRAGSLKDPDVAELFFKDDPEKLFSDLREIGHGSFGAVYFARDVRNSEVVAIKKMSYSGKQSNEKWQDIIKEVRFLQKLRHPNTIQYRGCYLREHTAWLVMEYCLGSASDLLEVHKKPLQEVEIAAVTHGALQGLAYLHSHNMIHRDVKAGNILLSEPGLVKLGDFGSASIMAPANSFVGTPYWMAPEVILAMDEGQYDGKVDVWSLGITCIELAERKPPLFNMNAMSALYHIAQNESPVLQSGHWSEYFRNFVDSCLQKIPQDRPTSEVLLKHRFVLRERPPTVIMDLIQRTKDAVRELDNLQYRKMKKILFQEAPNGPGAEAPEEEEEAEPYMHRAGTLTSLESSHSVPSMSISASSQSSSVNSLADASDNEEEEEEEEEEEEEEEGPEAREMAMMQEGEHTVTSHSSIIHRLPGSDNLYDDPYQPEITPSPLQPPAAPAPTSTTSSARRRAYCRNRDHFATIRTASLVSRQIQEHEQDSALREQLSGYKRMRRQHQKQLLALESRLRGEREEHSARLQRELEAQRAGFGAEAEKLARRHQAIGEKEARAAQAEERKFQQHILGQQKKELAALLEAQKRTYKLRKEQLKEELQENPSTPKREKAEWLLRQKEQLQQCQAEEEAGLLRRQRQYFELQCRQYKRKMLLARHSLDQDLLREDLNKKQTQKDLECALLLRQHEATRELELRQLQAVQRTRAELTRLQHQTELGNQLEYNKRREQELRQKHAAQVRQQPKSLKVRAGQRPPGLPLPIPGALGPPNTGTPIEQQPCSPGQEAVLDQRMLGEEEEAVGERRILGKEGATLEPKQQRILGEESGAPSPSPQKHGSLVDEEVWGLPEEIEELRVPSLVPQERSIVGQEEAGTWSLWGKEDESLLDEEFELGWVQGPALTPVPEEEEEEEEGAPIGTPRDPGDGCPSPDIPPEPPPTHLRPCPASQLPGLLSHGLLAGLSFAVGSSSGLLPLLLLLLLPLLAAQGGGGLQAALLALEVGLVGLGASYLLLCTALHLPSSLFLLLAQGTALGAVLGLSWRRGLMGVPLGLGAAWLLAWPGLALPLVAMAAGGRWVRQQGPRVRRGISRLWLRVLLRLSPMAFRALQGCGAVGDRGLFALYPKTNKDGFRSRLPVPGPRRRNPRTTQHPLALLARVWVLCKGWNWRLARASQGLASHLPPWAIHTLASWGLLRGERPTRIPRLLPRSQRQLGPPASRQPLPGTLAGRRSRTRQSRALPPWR
Sequence of UniProt Q56A73 (Q56A73 whole entry, looked up): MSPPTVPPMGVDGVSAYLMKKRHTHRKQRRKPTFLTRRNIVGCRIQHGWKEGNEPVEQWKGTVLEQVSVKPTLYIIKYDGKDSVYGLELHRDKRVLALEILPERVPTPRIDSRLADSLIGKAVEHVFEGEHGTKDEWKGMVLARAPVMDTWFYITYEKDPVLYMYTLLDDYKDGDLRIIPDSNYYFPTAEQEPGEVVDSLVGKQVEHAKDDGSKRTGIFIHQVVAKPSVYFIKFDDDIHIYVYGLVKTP
Sequence of UniProt P36956 (P36956 whole entry, looked up): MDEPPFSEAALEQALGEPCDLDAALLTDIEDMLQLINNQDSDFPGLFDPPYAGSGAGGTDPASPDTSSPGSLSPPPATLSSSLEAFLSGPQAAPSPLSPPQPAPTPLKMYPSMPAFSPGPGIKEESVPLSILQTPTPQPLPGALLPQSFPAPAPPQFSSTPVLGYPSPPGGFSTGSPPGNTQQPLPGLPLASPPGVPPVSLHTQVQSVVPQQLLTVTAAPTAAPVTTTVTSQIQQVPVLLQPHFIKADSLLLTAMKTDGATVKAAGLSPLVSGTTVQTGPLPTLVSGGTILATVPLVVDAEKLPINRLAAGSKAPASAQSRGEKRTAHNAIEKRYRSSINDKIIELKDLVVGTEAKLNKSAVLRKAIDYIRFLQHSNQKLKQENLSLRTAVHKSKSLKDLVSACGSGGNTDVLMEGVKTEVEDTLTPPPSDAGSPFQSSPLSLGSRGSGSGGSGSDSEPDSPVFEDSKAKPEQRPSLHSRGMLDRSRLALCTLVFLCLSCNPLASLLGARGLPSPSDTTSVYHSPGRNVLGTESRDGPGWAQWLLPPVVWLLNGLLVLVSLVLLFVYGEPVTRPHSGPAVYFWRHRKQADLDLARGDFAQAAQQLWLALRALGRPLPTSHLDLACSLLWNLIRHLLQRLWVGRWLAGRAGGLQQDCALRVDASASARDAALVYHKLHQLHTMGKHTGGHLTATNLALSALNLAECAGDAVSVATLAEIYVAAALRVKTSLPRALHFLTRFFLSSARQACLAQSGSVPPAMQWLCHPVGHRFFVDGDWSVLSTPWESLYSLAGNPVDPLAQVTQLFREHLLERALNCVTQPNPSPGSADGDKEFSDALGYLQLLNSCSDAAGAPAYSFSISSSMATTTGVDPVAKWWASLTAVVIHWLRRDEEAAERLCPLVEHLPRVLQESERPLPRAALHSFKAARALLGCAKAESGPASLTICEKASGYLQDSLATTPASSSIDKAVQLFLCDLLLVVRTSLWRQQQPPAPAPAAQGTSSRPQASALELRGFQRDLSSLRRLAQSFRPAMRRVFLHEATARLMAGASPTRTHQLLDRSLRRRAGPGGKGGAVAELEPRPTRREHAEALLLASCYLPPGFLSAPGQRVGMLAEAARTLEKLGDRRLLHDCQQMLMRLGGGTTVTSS
Sequence of UniProt Q5JUR7 (Q5JUR7 whole entry, looked up): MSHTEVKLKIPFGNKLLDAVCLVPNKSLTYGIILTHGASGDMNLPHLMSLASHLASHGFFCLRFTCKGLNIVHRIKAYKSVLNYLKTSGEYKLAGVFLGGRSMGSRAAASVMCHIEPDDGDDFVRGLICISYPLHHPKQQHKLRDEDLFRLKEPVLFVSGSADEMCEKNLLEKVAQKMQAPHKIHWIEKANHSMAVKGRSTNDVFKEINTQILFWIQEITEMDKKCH

Target	log2 fold change [1]	log2 fold change [2]	log2 fold change [3]	log2 fold change [4]	log2 fold change [5]	log2 fold change [6]	log2 fold change [7]	log2 fold change [8]	log2 fold change [9]	log2 fold change [10]	log2 fold change [11]	log2 fold change [12]	log2 fold change [13]	log2 fold change [14]	log2 fold change [15]	log2 fold change [16]	log2 fold change [17]	log2 fold change [18]	log2 fold change [19]	log2 fold change [20]
TBP (UniProt P20226)	-0.04	-0.056	-0.071	0.163	0.02	-0.026	-0.154	-0.067	0.087	0.073	0.095	-0.332	-0.227	-0.035	0.001					
STK38L (UniProt Q9Y2H1)	0.165		0.056	-0.074	-0.038		0.079	0.064	0.071		-0.011	0.071	-0.045	0.024	-0.029	-0.044	-0.016	0.031	-0.015	0.016
SLC35B1 isoform 2 (UniProt P78383)	-0.109		0.054	0.072	0.267		-0.221	-0.055	0.123		-0.017	0.066	0.075	0.044	-0.111	0.165	0.069	0.001		
TATDN2 (UniProt Q93075)		0.048	-0.07	0.092	0.168	0.019		0.126	0.071	-0.008	0.104	-0.096	-0.098	0.082	0.046	-0.256	-0.004	0.044	-0.071	-0.076
SNRK (UniProt Q9NRH2)		0.066	0.225			0.07			-0.157	-0.085					-0.011	-0.029				
THAP9 (UniProt Q9H5L6)	0.017		-0.065				-0.463	0.121			-0.167			0.008	-0.039					
TAOK2 (UniProt Q9UL54)	0.024	0.062	0.08	0.487 (active)		0.051	0.007		0.024	-0.061	-0.006	-0.01					-0.363	-0.277	-0.076	0.01
SNX2 isoform 2 (UniProt O60749)		-0.003	-0.039	0.484	-0.026	-0.144		-0.054	-0.194	-0.06		0.034	-0.161	0.076	0.086	0				
SUPT5H isoform 2 (UniProt O00267)					0.232								0.149							
SREBF1 isoform 4 (UniProt P36956)			0.035	0.063			-0.932 (active)	-0.071	-0.511			-0.035		0.025	0.198		0.051	-0.047		
STK11IP (UniProt Q8N1F8)		0.038	-0.071	0.118	-0.159	0.061	0.063	0.008	-0.224	-0.517 (active)	0.103	0.069	0.025	0.011	0.026	0.095	-0.017	-0.051	-0.006	-0.233
SPAG9 isoform 4 (UniProt O60271)	-0.025		-0.038		0.174		0.028	0.176	-0.192		0.093		-0.093	-0.029		0.184	0.021	-0.066		
SPIN4 (UniProt Q56A73)			-0.601														-0.245	0.291		
SSB (UniProt E7ERC4)					0.264		0.283						-0.154		-0.34				-0.076	0.266
SMDT1 (UniProt Q9H4I9)			0.033	-0.015	0.037		-0.127	-0.021	0.08			-0.064	0.108	-0.037	0.028	0.137			-0.044	0.01
SSBP4 (UniProt U3KPY3)					-0.095		-0.028						0.049							
SLC39A1 (UniProt Q9NY26)																	-0.157	-0.09	-0.014	-0.051
SMARCB1 (UniProt Q12824)			0.101		0.065				-0.058				-0.116		0.127	0.188			0.053	-0.222
TCOF1 isoform 3 (UniProt Q13428)	0.262			-0.429					0.001			-0.352				-0.051	0.047	0.03	0.155	-0.436
SLC35B4 (UniProt Q969S0)			-0.064	-0.061	0.062		-0.002	-0.01	-0.003		-0.041	0.044	-0.134	0.005		0.018	0.077	0.042		
SP2 (UniProt Q02086)			-0.122						-0.289						0.372	-0.032				
TEX30 (UniProt Q5JUR7)	-0.182	0.047	-0.062	0.009	0.138	0.037	-0.119	0.019		-0.221	-0.044	0.007	0.075	0.028	0.046		-0.146	-0.005	0.079	-0.601 (active)
